Of roughly 8,800 targets only a part is listed; those with a hit were picked by preference. About 0.5% of all pairs of compound and target were hits.
Columns and labels:
Test in all cases: log2 fold change, soluble protein after heating vs DMSO (PISA); higher = thermal stabilisation; K562 lysate, 10 uM; active = over 0.2 and 3.5 SD of the protein, either way, in both replicates (recomputed)
erlotinib = compound: C#Cc1cccc(Nc2ncnc3cc(OCCOC)c(OCCOC)cc23)c1 [erlotinib]
Method in brief: (§1)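 Pellets of K562 cells were dounce-homogenised in PBS pH 7.4 with 1 mM MgCl2, and the crude extract was held at 1 mg/mL protein for a 30 min treatment with 10 μM compound. Aliquots were heated for 3 min over 48°C-58°C and pooled before NP-40 was added to 0.5% at 4°C. The supernatant from 21,000xg for 90 min was quantified by TMTpro 16plex LC-MS/MS with channel sums equalised. Values are reported from duplicates as log-two fold change in thermal stability relative to solvent controls.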

[1] = compound: C/C(=N\NC(=O)C1=CC(=CC=C1)S(=O)(=O)N2CCOCC2)/C3=C(C=CC(=C3)Cl)O
Method in brief: as §1

[2] = compound: C1=CC(=CC=C1C2=NC3=C(N2)C=C(C=C3)C(=O)N)OC4=CC=C(C=C4)Cl
Method in brief: as §1

[3] = compound: C1=CC2=C(C=CC(=C2)/C=C\3/C(=O)NC(=NCC4=CC=CS4)S3)N=C1
Method in brief: as §1

[4] = compound: C1=CC2=NC=CN=C2C=C1/C=C/3\C(=O)NC(=O)S3
Method in brief: as §1

[5] = compound: C1=CC=C(C=C1)C2=NC(=C(N2)C3=CC=NC=C3)C4=CC(=C(C=C4)Cl)O
Method in brief: as §1

[6] = compound: C1=CC=C2C(=C1)C3=NNC4=CC=CC(=C43)C2=O
Method in brief: as §1

[7] = compound: C1CCN(C1)C(=O)NC2=CC=CC(=C2)NC3=NC=C(C(=N3)NCCC4=CN=CN4)Br
Method in brief: as §1

[8] = compound: C1CN(CCC1(CC2=CC=C(C=C2)Cl)N)C3=NC=NC4=C3C=CN4
Method in brief: as §1

IRAK-1-4 Inhibitor I = compound: C1COCCN1CCN2C3=CC=CC=C3N=C2NC(=O)C4=CC(=CC=C4)[N+](=O)[O-] [IRAK-1-4 Inhibitor I]
Method in brief: as §1

ibrutinib = compound: C=CC(=O)N1CCC[C@@H](n2nc(-c3ccc(Oc4ccccc4)cc3)c3c(N)ncnc32)C1 [ibrutinib]
Method in brief: as §1

[9] = compound: CC(=O)c1cnc2ccc(-c3cc(Cl)c(O)c(Cl)c3)nc2c1N[C@H]1CC[C@H](CN(C)C)CC1
Method in brief: as §1

ralimetinib = compound: CC(C)(C)Cn1c(N)nc2ccc(-c3[nH]c(C(C)(C)C)nc3-c3ccc(F)cc3)nc21 [ralimetinib]
Method in brief: as §1

[10] = compound: CC(C)(O)CC(=O)NCCn1ccc2ncnc(Nc3ccc(Oc4cccc(C(F)(F)F)c4)c(Cl)c3)c21
Method in brief: as §1

[11] = compound: CC(C)C1=C2N=C(C=C(N2N=C1)NCC3=CC=CC=C3)NCCCCCCN
Method in brief: as §1

[12] = compound: CC1=C(C(CC(=O)N1)C2=CC=C(C=C2)C(F)(F)F)C(=O)NC3=C(C=C4C(=C3)C=NN4)F
Method in brief: as §1

[13] = compound: CC1=C(C2=C(C=C1)C(=O)C3=CC=CC=C3N2CCCN)C
Method in brief: as §1

[14] = compound: CC1=C(C=C(C=C1)NC(=O)C2=CC(=CC=C2)C(C)(C)C#N)NC3=CC4=C(C=C3)N=CN(C4=O)C
Method in brief: as §1

[15] = compound: CC1=C(C=C(C=C1)NC(=O)C2=CC(=CC=C2)N(C)C)NC(=O)C3=CC=C(C=C3)O
Method in brief: as §1

[16] = compound: CC1=CC=C(C=C1)SC2=C3C=C(SC3=CN=C2)C(=O)N
Method in brief: as §1

Measured: log2 fold change

EIF2B4 (UniProt Q9UI10)
inactive: erlotinib 0.066 | [1] -0.063 | [2] -0.027 | [3] -0.178 | [4] -0.02 | [5] -0.121 | [6] 0.105 | [7] -0.009 | [8] 0.07 | IRAK-1-4 Inhibitor I 0.118 | ibrutinib -0.01 | [9] 0.05 | ralimetinib -0.033 | [10] -0.062 | [11] 0.013 | [12] 0.009 | [13] -0.109 | [14] -0.044 | [15] 0.005 | [16] -0.038

GALNT2 (UniProt Q10471)
inactive: erlotinib -0.028 | [1] 0.005 | [2] -0.098 | [3] 0.054 | [4] -0.004 | [5] -0.04 | [6] -0.056 | [7] -0.045 | [8] 0.002 | IRAK-1-4 Inhibitor I -0.012 | ibrutinib -0.004 | [9] 0 | ralimetinib 0.006 | [10] 0.022 | [11] -0.005 | [12] 0.015 | [13] 0.031 | [14] -0.041 | [15] -0.012 | [16] -0.016

EMP3 (UniProt P54852)
inactive: erlotinib 0.008 | [1] -0.015 | [2] 0.018 | [3] 0.017 | [4] 0.004 | [5] 0 | [6] 0.007 | [7] -0.002 | [8] 0.029 | IRAK-1-4 Inhibitor I 0.053 | ibrutinib 0.045 | [9] -0.012 | ralimetinib 0.088 | [10] -0.081 | [11] 0 | [12] 0.013 | [13] -0.003 | [14] 0.041 | [15] -0.036 | [16] -0.01

ENO1 isoform 2 (UniProt P06733)
Sequence of UniProt P06733 (P06733 whole entry, looked up): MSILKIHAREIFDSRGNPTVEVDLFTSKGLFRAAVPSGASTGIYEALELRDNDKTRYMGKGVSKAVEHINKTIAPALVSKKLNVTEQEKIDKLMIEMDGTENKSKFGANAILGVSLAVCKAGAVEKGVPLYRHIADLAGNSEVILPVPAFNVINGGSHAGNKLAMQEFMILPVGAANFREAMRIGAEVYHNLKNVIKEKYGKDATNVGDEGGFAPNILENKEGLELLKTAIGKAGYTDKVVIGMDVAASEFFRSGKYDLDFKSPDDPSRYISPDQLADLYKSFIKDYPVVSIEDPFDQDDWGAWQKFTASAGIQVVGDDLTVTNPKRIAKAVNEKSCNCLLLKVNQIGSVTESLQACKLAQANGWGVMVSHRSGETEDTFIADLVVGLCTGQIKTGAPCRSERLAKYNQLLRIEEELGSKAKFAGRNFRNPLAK
inactive: erlotinib -0.02 | [1] -0.039 | [2] -0.035 | [3] -0.021 | [4] -0.016 | [5] -0.003 | [6] -0.066 | [7] -0.033 | [8] 0.027 | IRAK-1-4 Inhibitor I 0.015 | ibrutinib -0.043 | [9] 0.008 | ralimetinib 0.02 | [10] -0.07 | [11] 0.028 | [12] -0.009 | [13] -0.013 | [14] 0.023 | [15] -0.002 | [16] -0.015

FASTKD5 (UniProt Q7L8L6)
Sequence of UniProt Q7L8L6 (Q7L8L6 whole entry, looked up): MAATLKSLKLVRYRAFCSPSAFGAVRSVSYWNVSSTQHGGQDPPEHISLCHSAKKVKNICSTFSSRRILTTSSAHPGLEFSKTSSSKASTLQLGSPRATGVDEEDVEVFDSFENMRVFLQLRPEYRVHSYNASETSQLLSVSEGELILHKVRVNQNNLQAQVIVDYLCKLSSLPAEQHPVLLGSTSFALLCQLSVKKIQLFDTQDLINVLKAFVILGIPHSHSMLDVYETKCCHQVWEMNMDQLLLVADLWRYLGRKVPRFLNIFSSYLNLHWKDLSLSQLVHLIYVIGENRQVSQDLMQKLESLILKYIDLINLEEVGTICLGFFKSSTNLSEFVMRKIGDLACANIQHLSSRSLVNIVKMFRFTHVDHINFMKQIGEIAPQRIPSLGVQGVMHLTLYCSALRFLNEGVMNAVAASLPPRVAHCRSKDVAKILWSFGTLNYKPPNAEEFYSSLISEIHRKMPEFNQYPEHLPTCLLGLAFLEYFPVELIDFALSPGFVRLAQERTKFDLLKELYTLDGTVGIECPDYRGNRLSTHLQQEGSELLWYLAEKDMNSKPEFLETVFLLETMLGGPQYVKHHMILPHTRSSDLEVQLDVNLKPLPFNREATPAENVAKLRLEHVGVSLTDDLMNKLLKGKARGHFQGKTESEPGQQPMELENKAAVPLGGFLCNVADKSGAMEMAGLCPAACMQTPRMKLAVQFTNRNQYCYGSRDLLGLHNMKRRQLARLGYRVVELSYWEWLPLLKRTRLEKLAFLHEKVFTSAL
inactive: erlotinib 0.061 | [1] 0.019 | [2] -0.054 | [3] 0.023 | [4] 0.013 | [5] -0.014 | [6] -0.066 | [7] -0.047 | [8] 0.013 | IRAK-1-4 Inhibitor I -0.019 | ibrutinib -0.134 | [9] 0.056 | ralimetinib 0.073 | [10] 0.007 | [11] -0.027 | [12] 0.032 | [13] 0.006 | [14] 0.021 | [15] 0.008 | [16] -0.053

FAM83A (UniProt Q86UY5)
inactive: erlotinib 0 | [1] 0.168 | [2] 0.097 | [3] 0.038 | [4] -0.054 | [5] -0.107 | [6] -0.031 | [7] -0.062 | [8] 0.008 | IRAK-1-4 Inhibitor I 0.019 | ibrutinib 0.125 | [9] 0.006 | ralimetinib 0.008 | [10] 0.053 | [11] -0.06 | [12] 0.018 | [13] 0.023 | [14] 0.035 | [15] -0.023 | [16] 0.026

ERAL1 (UniProt O75616)
Sequence of UniProt O75616 (O75616 whole entry, looked up): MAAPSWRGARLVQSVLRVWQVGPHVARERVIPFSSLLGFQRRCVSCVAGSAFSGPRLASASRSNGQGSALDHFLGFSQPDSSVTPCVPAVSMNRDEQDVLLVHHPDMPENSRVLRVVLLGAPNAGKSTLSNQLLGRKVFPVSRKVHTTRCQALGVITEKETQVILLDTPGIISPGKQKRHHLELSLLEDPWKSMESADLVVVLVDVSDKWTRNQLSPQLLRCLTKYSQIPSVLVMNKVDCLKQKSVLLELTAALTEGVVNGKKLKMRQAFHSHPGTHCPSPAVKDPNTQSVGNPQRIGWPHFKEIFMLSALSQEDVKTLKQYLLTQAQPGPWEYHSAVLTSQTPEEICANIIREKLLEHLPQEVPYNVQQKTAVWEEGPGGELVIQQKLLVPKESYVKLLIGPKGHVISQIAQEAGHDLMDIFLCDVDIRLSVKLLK
inactive: erlotinib -0.016 | [1] -0.003 | [2] 0.05 | [3] -0.014 | [4] 0.03 | [5] 0.015 | [6] -0.027 | [7] -0.041 | [8] -0.047 | IRAK-1-4 Inhibitor I -0.042 | ibrutinib 0.052 | [9] -0.042 | ralimetinib 0.03 | [10] 0.011 | [11] -0.007 | [12] 0.047 | [13] 0.03 | [14] 0.014 | [15] 0.045 | [16] 0.018

GDPD1 (UniProt Q8N9F7)
inactive: erlotinib -0.037 | [1] 0.248 | [2] -0.112 | [3] 0.001 | [4] -0.041 | [5] 0.011 | [6] -0.024 | [7] 0.032 | [8] 0.086 | IRAK-1-4 Inhibitor I 0.038 | ibrutinib 0.039 | [9] -0.058 | ralimetinib 0.06 | [10] -0.137 | [11] 0.047 | [12] -0.032 | [13] -0.001 | [14] 0.055 | [15] 0.024 | [16] -0.063

EEF1AKNMT (UniProt Q8N6R0)
Sequence of UniProt Q8N6R0 (Q8N6R0 whole entry, looked up): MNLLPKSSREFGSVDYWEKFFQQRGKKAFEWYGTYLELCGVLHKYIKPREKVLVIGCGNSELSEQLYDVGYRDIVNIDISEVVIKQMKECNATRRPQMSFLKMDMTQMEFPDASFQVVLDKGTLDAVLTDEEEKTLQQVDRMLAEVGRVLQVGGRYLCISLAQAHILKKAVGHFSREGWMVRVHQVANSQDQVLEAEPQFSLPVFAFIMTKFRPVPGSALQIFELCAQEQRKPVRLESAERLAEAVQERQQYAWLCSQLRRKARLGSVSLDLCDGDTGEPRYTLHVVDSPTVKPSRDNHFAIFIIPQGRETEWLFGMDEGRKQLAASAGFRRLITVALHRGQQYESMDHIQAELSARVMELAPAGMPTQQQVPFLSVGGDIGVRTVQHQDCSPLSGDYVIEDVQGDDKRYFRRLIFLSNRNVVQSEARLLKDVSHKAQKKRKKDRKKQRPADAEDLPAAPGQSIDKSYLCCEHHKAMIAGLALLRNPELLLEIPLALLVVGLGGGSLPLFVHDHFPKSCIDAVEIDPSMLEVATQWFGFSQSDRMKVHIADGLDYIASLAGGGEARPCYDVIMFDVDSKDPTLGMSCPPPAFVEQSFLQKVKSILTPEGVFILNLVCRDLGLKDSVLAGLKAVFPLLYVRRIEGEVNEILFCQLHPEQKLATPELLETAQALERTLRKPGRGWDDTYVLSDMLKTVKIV
inactive: erlotinib 0.048 | [1] 0.029 | [2] -0.02 | [3] -0.039 | [4] 0.005 | [5] 0 | [6] -0.065 | [7] 0.011 | [8] 0.053 | IRAK-1-4 Inhibitor I -0.015 | ibrutinib -0.016 | [9] 0.017 | ralimetinib 0.096 | [10] 0.023 | [11] 0.017 | [12] -0.003 | [13] -0.024 | [14] 0.002 | [15] -0.021 | [16] 0.002

EPN2 (UniProt O95208)
Sequence of UniProt O95208 (O95208 whole entry, looked up): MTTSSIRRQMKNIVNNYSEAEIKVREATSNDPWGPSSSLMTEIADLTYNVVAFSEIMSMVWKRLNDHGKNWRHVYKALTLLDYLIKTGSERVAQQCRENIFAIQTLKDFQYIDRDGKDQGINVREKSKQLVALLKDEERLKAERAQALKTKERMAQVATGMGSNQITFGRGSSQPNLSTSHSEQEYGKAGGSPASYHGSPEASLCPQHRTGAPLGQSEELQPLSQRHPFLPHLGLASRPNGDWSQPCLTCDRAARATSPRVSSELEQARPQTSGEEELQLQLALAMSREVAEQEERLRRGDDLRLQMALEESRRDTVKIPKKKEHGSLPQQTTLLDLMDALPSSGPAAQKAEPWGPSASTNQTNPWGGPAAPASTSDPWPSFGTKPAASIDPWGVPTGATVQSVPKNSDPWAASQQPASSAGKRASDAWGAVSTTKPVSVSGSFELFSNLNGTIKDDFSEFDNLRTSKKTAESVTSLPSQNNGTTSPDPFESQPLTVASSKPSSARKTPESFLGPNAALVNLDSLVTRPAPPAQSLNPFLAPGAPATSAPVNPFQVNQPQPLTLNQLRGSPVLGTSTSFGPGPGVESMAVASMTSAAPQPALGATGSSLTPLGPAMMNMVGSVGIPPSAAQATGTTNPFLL
inactive: erlotinib 0.054 | [1] -0.08 | [2] -0.001 | [3] -0.011 | [4] -0.059 | [5] -0.039 | [6] 0.003 | [7] -0.003 | [8] 0.007 | IRAK-1-4 Inhibitor I -0.005 | ibrutinib -0.01 | [9] -0.016 | ralimetinib 0.075 | [10] -0.004 | [11] -0.058 | [12] 0.009 | [13] -0.024 | [14] 0.001 | [15] 0.017 | [16] -0.009

EHD2 (UniProt Q9NZN4)
Sequence of UniProt Q9NZN4 (Q9NZN4 whole entry, looked up): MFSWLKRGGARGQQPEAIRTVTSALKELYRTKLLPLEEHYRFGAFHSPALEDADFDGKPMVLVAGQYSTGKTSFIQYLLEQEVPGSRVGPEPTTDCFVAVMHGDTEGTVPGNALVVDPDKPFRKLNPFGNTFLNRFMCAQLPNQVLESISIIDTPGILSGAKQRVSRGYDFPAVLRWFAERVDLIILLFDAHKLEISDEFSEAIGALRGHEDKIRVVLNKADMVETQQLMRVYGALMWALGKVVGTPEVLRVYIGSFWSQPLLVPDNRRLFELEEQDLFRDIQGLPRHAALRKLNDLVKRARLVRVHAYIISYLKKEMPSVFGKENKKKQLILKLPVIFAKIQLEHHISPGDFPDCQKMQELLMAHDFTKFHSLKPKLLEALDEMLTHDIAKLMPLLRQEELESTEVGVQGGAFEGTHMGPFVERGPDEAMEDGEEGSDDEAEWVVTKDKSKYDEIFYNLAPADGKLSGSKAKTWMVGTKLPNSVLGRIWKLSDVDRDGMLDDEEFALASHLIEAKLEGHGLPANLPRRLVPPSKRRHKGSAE
inactive: erlotinib 0.048 | [1] -0.167 | [2] -0.043 | [3] -0.063 | [4] 0.012 | [5] -0.002 | [6] -0.071 | [7] -0.004 | [8] 0.012 | IRAK-1-4 Inhibitor I 0.01 | ibrutinib -0.004 | [9] 0.035 | ralimetinib 0.054 | [10] -0.027 | [11] -0.005 | [12] 0.066 | [13] 0.063 | [14] 0.019 | [15] 0.059 | [16] 0.017

FAM98A (UniProt Q8NCA5)
Sequence of UniProt Q8NCA5 (Q8NCA5 whole entry, looked up): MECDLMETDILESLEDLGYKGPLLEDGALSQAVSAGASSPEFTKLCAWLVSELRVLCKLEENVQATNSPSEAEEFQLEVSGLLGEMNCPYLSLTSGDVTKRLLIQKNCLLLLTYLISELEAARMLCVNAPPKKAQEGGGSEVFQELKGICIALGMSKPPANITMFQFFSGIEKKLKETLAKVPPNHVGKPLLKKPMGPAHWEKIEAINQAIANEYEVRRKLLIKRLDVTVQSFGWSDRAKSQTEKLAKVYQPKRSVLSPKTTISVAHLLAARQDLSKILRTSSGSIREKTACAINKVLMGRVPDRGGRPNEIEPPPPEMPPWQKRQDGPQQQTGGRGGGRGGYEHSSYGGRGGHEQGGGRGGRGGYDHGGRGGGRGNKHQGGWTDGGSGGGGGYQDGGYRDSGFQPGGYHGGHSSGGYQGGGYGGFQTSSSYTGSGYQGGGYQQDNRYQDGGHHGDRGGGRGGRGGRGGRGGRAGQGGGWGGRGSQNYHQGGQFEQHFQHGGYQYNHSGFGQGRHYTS
inactive: erlotinib -0.004 | [1] -0.026 | [2] 0.028 | [3] -0.048 | [4] -0.02 | [5] 0.01 | [6] 0.014 | [7] -0.05 | [8] -0.017 | IRAK-1-4 Inhibitor I -0.04 | ibrutinib -0.033 | [9] -0.019 | ralimetinib 0.046 | [10] 0.008 | [11] 0.014 | [12] 0.04 | [13] -0.045 | [14] 0.008 | [15] 0.035 | [16] 0.029

FKBP1A (UniProt P62942)
Sequence of UniProt P62942 (P62942 whole entry, looked up): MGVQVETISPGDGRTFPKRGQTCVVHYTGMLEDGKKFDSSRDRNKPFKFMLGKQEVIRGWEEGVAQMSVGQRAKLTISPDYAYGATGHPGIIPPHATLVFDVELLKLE
inactive: erlotinib -0.024 | [1] 0.063 | [2] 0.015 | [3] -0.061 | [4] 0 | [5] 0.024 | [6] 0.091 | [7] -0.044 | [8] 0.062 | IRAK-1-4 Inhibitor I 0.071 | ibrutinib 0.083 | [9] -0.103 | ralimetinib 0.188 | [10] -0.054 | [11] 0.049 | [12] -0.022 | [13] -0.013 | [14] 0.084 | [15] 0.018 | [16] 0.187

GAPDH (UniProt P04406)
Sequence of UniProt P04406 (P04406 whole entry, looked up): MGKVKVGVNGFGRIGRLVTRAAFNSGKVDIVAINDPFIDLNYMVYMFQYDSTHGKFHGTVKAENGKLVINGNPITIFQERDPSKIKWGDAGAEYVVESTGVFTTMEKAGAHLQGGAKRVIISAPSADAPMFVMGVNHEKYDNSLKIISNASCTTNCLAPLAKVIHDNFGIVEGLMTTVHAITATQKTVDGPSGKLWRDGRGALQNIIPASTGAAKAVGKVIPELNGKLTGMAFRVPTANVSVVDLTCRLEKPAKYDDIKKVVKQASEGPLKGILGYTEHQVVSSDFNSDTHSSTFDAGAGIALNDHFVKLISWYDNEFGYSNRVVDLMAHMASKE
inactive: erlotinib -0.007 | [1] -0.032 | [2] 0.031 | [3] 0.006 | [4] -0.006 | [5] -0.005 | [6] 0.028 | [7] 0.027 | [8] -0.034 | IRAK-1-4 Inhibitor I 0.003 | ibrutinib 0.037 | [9] 0.021 | ralimetinib -0.006 | [10] 0.02 | [11] 0.008 | [12] -0.01 | [13] -0.008 | [14] -0.037 | [15] -0.014 | [16] 0.009

FOXK1 (UniProt P85037)
inactive: erlotinib 0.014 | [1] -0.029 | [2] 0.038 | [3] 0.013 | [4] -0.057 | [5] -0.011 | [6] 0.007 | [7] -0.036 | [8] 0.013 | IRAK-1-4 Inhibitor I -0.014 | ibrutinib 0.033 | [9] 0.005 | ralimetinib 0.082 | [10] 0.063 | [11] -0.011 | [12] 0.018 | [13] 0.007 | [14] -0.025 | [15] -0.001 | [16] 0.011

EDC3 (UniProt Q96F86)
Sequence of UniProt Q96F86 (Q96F86 whole entry, looked up): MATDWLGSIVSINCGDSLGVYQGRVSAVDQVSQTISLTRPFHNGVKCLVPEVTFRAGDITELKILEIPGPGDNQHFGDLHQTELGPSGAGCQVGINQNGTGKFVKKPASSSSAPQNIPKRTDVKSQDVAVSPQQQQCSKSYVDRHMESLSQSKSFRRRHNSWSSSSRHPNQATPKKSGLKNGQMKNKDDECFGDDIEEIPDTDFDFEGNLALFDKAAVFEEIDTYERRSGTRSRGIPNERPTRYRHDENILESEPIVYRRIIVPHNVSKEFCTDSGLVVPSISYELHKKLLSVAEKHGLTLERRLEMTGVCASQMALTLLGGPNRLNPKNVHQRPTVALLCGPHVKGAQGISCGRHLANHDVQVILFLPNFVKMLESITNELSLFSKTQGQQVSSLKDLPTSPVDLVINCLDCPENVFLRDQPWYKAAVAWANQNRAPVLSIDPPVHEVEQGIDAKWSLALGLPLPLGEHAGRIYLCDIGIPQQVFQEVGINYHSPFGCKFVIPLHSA
inactive: erlotinib -0.008 | [1] -0.01 | [2] -0.023 | [3] -0.02 | [4] -0.031 | [5] 0.035 | [6] -0.011 | [7] -0.027 | [8] -0.013 | IRAK-1-4 Inhibitor I 0 | ibrutinib 0.038 | [9] 0.016 | ralimetinib 0.004 | [10] 0.001 | [11] 0.046 | [12] 0.039 | [13] -0.014 | [14] 0.009 | [15] 0.019 | [16] -0.023

— the supplement of paper PMC10849652
